# This excerpt belongs to a sample that is enriched for the strongest signals.
# B1: AFL5 (Aspergillus fumigatus), Q4WB00 (protein)
# chain: MDNFMEMTKKLGHQPELLRLRALDATYDDALEGKLVVAPLDMSEPGKKILDSGTADGTWLRNVRSKQSVPHDYYGSDVEGELFPKDPDGITYFAHSFKDPWPQQYLGFFDLVHIRGSLAGSAPEGPAPVIQNLTTLLKPGGWVQLMEMNAFSPPPNGPAMTDFAKMASEMFTGIGVGDFANNNKSMLEDAGLKNVQEKRVIVNLGKKAKPELHDQSIHGVTGPIVPLTSVARTVKSSFTGEQLDALPARVKEELETEGGQVEMIIAFGQKA
# Experiments:
# Test in all cases: glycan array binding signal (z-score within array); higher = stronger binding
# Settings in all cases: glycan notation: IUPAC condensed, linker removed
# [1] = target: Fuc(a1-2)Gal(b1-3)GlcNAc(b1-3)GalNAc
# Method in brief: (§1)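 Glycan array binding is given as a within-array Z-score, which can be read as non-binding when negative. The arrays, 3228 of them, came from the Consortium for Functional Glycomics database and were retained only where the protein sequence was available. Z-scores were averaged across arrays of the same protein sequence at different concentrations or buffers and across linkers.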
# [2] = target: Fuc(a1-2)Gal(b1-3)[Fuc(a1-4)]GlcNAc
# Method in brief: as §1
# [3] = target: Fuc(a1-2)Gal(b1-4)GlcNAc(b1-6)GalNAc
# Method in brief: as §1
# [4] = target: Fuc(a1-2)Gal(b1-4)[Fuc(a1-3)]GlcNAc(b1-3)Gal(b1-4)[Fuc(a1-3)]GlcNAc(b1-3)Gal(b1-4)[Fuc(a1-3)]GlcNAc
# Method in brief: as §1
# [5] = target: Fuc(a1-2)[Gal(a1-3)]Gal(b1-3)GlcNAc
# Method in brief: as §1
# [6] = target: Fuc(a1-2)[Gal(a1-3)]Gal(b1-4)GlcNAc
# Method in brief: as §1
# [7] = target: Fuc(a1-2)[Gal(a1-3)]Gal(b1-4)[Fuc(a1-3)]GlcNAc
# Method in brief: as §1
# [8] = target: Fuc(a1-2)[GalNAc(a1-3)]Gal(b1-4)GlcNAc(b1-2)Man
# Method in brief: as §1
# [9] = target: Fuc(a1-2)[GalNAc(b1-3)]Gal
# Method in brief: as §1
# [10] = target: Fuc(a1-3)[Gal(b1-4)]GlcNAc(b1-3)GalNAc
# Method in brief: as §1
# Gal(a1-3)Gal(b1-3)GlcNAc = target: Gal(a1-3)Gal(b1-3)GlcNAc
# Method in brief: as §1
# [11] = target: Gal(a1-3)Gal(b1-4)[Fuc(a1-3)]GlcNAc
# Method in brief: as §1
# Gal(b1-3)Gal = target: Gal(b1-3)Gal
# Method in brief: as §1
# Gal(b1-3)GlcNAc = target: Gal(b1-3)GlcNAc
# Method in brief: as §1
# [12] = target: Gal(b1-3)GlcNAc(b1-3)Gal(b1-4)GlcNAc(b1-2)[Gal(b1-3)GlcNAc(b1-3)Gal(b1-4)GlcNAc(b1-6)]Man(a1-6)[Gal(b1-3)GlcNAc(b1-3)Gal(b1-4)GlcNAc(b1-2)Man(a1-3)]Man(b1-4)GlcNAc(b1-4)[Fuc(a1-6)]GlcNAc
# Method in brief: as §1
# [13] = target: Gal(b1-3)GlcNAc(b1-3)Gal(b1-4)GlcNAc(b1-6)[Gal(b1-3)GlcNAc(b1-3)]Gal(b1-4)Glc
# Method in brief: as §1
# Gal(b1-4)Gal = target: Gal(b1-4)Gal
# Method in brief: as §1
# [14] = target: Gal(b1-4)GlcNAc(b1-2)Man(a1-3)[Gal(b1-4)GlcNAc(b1-2)Man(a1-6)]Man(b1-4)GlcNAc(b1-4)[Fuc(a1-6)]GlcNAc
# Method in brief: as §1
# [15] = target: Gal(b1-4)GlcNAc(b1-2)Man(a1-3)[Gal(b1-4)GlcNAc(b1-2)Man(a1-6)][GlcNAc(b1-4)]Man(b1-4)GlcNAc(b1-4)[Fuc(a1-6)]GlcNAc
# Method in brief: as §1
# [16] = target: Gal(b1-4)GlcNAc(b1-2)[Gal(b1-4)GlcNAc(b1-4)]Man(a1-3)[GlcNAc(b1-4)][Gal(b1-4)GlcNAc(b1-2)Man(a1-6)]Man(b1-4)GlcNAc(b1-4)GlcNAc
# Method in brief: as §1
# [17] = target: Gal(b1-4)GlcNAc(b1-2)[Gal(b1-4)GlcNAc(b1-6)]Man(a1-6)[GlcNAc(b1-4)][Gal(b1-4)GlcNAc(b1-2)[Gal(b1-4)GlcNAc(b1-4)]Man(a1-3)]Man(b1-4)GlcNAc(b1-4)[Fuc(a1-6)]GlcNAc
# Method in brief: as §1
# [18] = target: Gal(b1-4)GlcNAc(b1-3)Gal(b1-4)GlcNAc(b1-2)Man(a1-3)[Gal(b1-4)GlcNAc(b1-3)Gal(b1-4)GlcNAc(b1-2)Man(a1-6)]Man(b1-4)GlcNAc(b1-4)[Fuc(a1-6)]GlcNAc
# Method in brief: as §1
# [19] = target: Gal(b1-4)GlcNAc(b1-3)Gal(b1-4)GlcNAc(b1-3)Gal(b1-4)GlcNAc(b1-3)Gal(b1-4)GlcNAc(b1-2)Man(a1-3)[Gal(b1-4)GlcNAc(b1-3)Gal(b1-4)GlcNAc(b1-3)Gal(b1-4)GlcNAc(b1-3)Gal(b1-4)GlcNAc(b1-2)Man(a1-6)]Man(b1-4)GlcNAc(b1-4)GlcNAc
# Method in brief: as §1
# [20] = target: Gal(b1-4)GlcNAc(b1-3)Gal(b1-4)GlcNAc(b1-3)Gal(b1-4)GlcNAc(b1-3)Gal(b1-4)GlcNAc(b1-2)Man(a1-3)[Gal(b1-4)GlcNAc(b1-3)Gal(b1-4)GlcNAc(b1-3)Gal(b1-4)GlcNAc(b1-3)Gal(b1-4)GlcNAc(b1-2)Man(a1-6)]Man(b1-4)GlcNAc(b1-4)[Fuc(a1-6)]GlcNAc
# Method in brief: as §1
# [21] = target: Gal(b1-4)GlcNAc(b1-3)Gal(b1-4)GlcNAc(b1-3)Gal(b1-4)GlcNAc(b1-3)Gal(b1-4)GlcNAc(b1-3)Gal(b1-4)GlcNAc(b1-2)Man(a1-3)[Gal(b1-4)GlcNAc(b1-3)Gal(b1-4)GlcNAc(b1-3)Gal(b1-4)GlcNAc(b1-3)Gal(b1-4)GlcNAc(b1-3)Gal(b1-4)GlcNAc(b1-2)Man(a1-6)]Man(b1-4)GlcNAc(b1-4)[Fuc(a1-6)]GlcNAc
# Method in brief: as §1
# [22] = target: Gal(b1-4)GlcNAc(b1-3)Gal(b1-4)GlcNAc(b1-3)Gal(b1-4)GlcNAc(b1-3)Gal(b1-4)GlcNAc(b1-3)Gal(b1-4)GlcNAc(b1-2)[Gal(b1-4)GlcNAc(b1-3)Gal(b1-4)GlcNAc(b1-3)Gal(b1-4)GlcNAc(b1-3)Gal(b1-4)GlcNAc(b1-3)Gal(b1-4)GlcNAc(b1-6)]Man(a1-6)[Gal(b1-4)GlcNAc(b1-3)Gal(b1-4)GlcNAc(b1-3)Gal(b1-4)GlcNAc(b1-3)Gal(b1-4)GlcNAc(b1-3)Gal(b1-4)GlcNAc(b1-2)Man(a1-3)]Man(b1-4)GlcNAc(b1-4)[Fuc(a1-6)]GlcNAc
# Method in brief: as §1
# [23] = target: Gal(b1-4)GlcNAc(b1-3)GalNAc
# Method in brief: as §1
# Gal3S6S(b1-4)GlcNAc6S = target: Gal3S6S(b1-4)GlcNAc6S
# Method in brief: as §1
binder,measurement,setting,value
B1,glycan array binding signal (z-score),[1],-0.31
same,glycan array binding signal (z-score),[2],-0.036
same,glycan array binding signal (z-score),[3],-0.782
same,glycan array binding signal (z-score),[4],-0.555
same,glycan array binding signal (z-score),[5],-0.252
same,glycan array binding signal (z-score),[6],-0.456
same,glycan array binding signal (z-score),[7],-0.109
same,glycan array binding signal (z-score),[8],-0.322
same,glycan array binding signal (z-score),[9],-0.258
same,glycan array binding signal (z-score),[10],-0.016
same,glycan array binding signal (z-score),Gal(a1-3)Gal(b1-3)GlcNAc,-0.285
same,glycan array binding signal (z-score),[11],21.5
same,glycan array binding signal (z-score),Gal(b1-3)Gal,-0.063
same,glycan array binding signal (z-score),Gal(b1-3)GlcNAc,-0.272
same,glycan array binding signal (z-score),[12],1.17
same,glycan array binding signal (z-score),[13],-0.412
same,glycan array binding signal (z-score),Gal(b1-4)Gal,-0.502
same,glycan array binding signal (z-score),[14],0.004
same,glycan array binding signal (z-score),[15],-0.411
same,glycan array binding signal (z-score),[16],-0.134
same,glycan array binding signal (z-score),[17],3.2
same,glycan array binding signal (z-score),[18],1.35
same,glycan array binding signal (z-score),[19],0.075
same,glycan array binding signal (z-score),[20],1.69
same,glycan array binding signal (z-score),[21],1.46
same,glycan array binding signal (z-score),[22],1.6
same,glycan array binding signal (z-score),[23],-0.561
same,glycan array binding signal (z-score),Gal3S6S(b1-4)GlcNAc6S,0.29

# — the supplement of paper PMC8728848
